Common to all, as to experiment: NCI-60 one-dose screen, 48 h (100 = growth as untreated, 0 = no growth, -100 = all killed)
For one test, the system named is HCT-15 colon. As to conditions: 10 µM unless noted.
The next test concerns HT29 colon. As to conditions: 10 µM unless noted.
The subject of another test is SNB-75 CNS. As to conditions: 10 µM unless noted.
For a further test, the system named is SNB-19 CNS. As to conditions: 10 µM unless noted.
In the next test the test system is U251 CNS. As to conditions: 10 µM unless noted.
In a further test the test system is PC-3 prostate. The conditions noted are these: 10 µM unless noted.
For a further test, the system named is SK-MEL-5 melanoma. As to conditions: 10 µM unless noted.
The test system of a further test is UACC-62 melanoma. The conditions noted are these: 10 µM unless noted.
The test system of another test is LOX IMVI melanoma. As to conditions: 10 µM unless noted.
The test system of another test is SK-MEL-28 melanoma. The conditions noted are these: 10 µM unless noted.
Another test has as its system SK-MEL-2 melanoma. As to conditions: 10 µM unless noted.
Another test deals with EKVX NSCLC. As to conditions: 10 µM unless noted.
The next test deals with UO-31 renal. The conditions noted are these: 10 µM unless noted.
Another test deals with TK-10 renal. The conditions noted are these: 10 µM unless noted.
In another test the test system is ACHN renal. The conditions noted are these: 10 µM unless noted.
A further test deals with CAKI-1 renal. As to conditions: 10 µM unless noted.
For another test, the system named is A498 renal. The conditions noted are these: 10 µM.
The test system of a further test is HL-60(TB) leukemia. As to conditions: 10 µM unless noted.
Another test has as its system CCRF-CEM leukemia. As to conditions: 10 µM unless noted.
For a further test, the system named is SN12C renal. The conditions noted are these: 10 µM unless noted.

About 83,000 compounds went through this panel and 20% of them were active in at least one assay; those are over-represented in the sample as a whole.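 The test compound was applied at a single concentration to cells in 96-well plates for 48 hours, and percent growth was recorded.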 Unmarked numbers belong to inactive results. The source made the active and inactive calls. How the source made its calls: active means growth percent below 10; inactive means the rest.

In the case of `COc1ccc(C(O)(C(=O)O)c2ccc(OC)cc2)cc1`, the growth in the test on HCT-15 colon was 95.7%; in the test with HT29 colon it was 81.4%; with SNB-75 CNS, 101%; in the test on SNB-19 CNS, 96.9%; with U251 CNS it was 93.9%; in the test on PC-3 prostate, 77.8%. The growth with SK-MEL-5 melanoma is 93.6%; in the test on UACC-62 melanoma, 85.7%; with LOX IMVI melanoma it was 93.6%; in the test with SK-MEL-28 melanoma, 103%; in the test with SK-MEL-2 melanoma, 78.8%; in the test with EKVX NSCLC, 85%. Besides, the growth is 87.6% with UO-31 renal; 88.2% in the test on TK-10 renal; 85.8% with ACHN renal; 100% with CAKI-1 renal; 95.3% in the test with A498 renal; 96.9% in the test on HL-60(TB) leukemia. Besides, the growth in the test on CCRF-CEM leukemia is 79.8%.
Regarding `C=C1[C@@H](C)[C@H]2[C@H](Cc3ccccc3)NC(=O)[C@]23[C@@H](O)/C=C/[C@@](C)(O)C(=O)[C@@H](C)C/C=C/[C@H]3[C@@H]1O`, the growth was 66.1% with HCT-15 colon; 25.3% with HT29 colon; -8.47% (active) in the test with SNB-75 CNS; 40.7% in the test on SNB-19 CNS; 21.9% in the test on U251 CNS; 45.2% in the test with PC-3 prostate. The growth is 77.6% with SK-MEL-5 melanoma; 65.6% in the test on UACC-62 melanoma; 27.1% in the test on LOX IMVI melanoma; 67.1% in the test on SK-MEL-28 melanoma; 65.1% in the test with SK-MEL-2 melanoma; 57.2% in the test with EKVX NSCLC. The growth is 66.1% with SN12C renal, 52.5% with CAKI-1 renal and 73.4% in the test with HL-60(TB) leukemia.
With `COC(=O)[C@@H](C)C[C@H](Cc1ccccc1)NC(=O)c1csc([C@@H](C[C@H](C(C)C)N(C)C(=O)C2(NC(=O)[C@H]3CCCCN3C)CCC2)OC(C)=O)n1`, the growth with HCT-15 colon was 17.1%; in the test on HT29 colon, 5.81% (active); with SNB-75 CNS, 28.5%; with SNB-19 CNS, 73.2%; with U251 CNS it was 6.93% (active); in the test on PC-3 prostate it was 19.4%. Besides, the growth is -43.7% (active) in the test with SK-MEL-5 melanoma; 40% in the test on UACC-62 melanoma; 12.7% in the test with LOX IMVI melanoma; 57% with SK-MEL-28 melanoma; 29.5% with SK-MEL-2 melanoma; 31.7% in the test on EKVX NSCLC. Besides, the growth in the test with SN12C renal is 29.8%; in the test with UO-31 renal, 43.3%; in the test on CAKI-1 renal, 27.7%; in the test with A498 renal, -2.79% (active); with HL-60(TB) leukemia it was -51.8% (active); in the test on CCRF-CEM leukemia it was 10% (active).
For `COc1ccc(/C=C\c2cc(OC)c(OC)c(OC)c2)cc1OCC(=O)Nc1nc2ccc(C(F)(F)F)cc2s1`, the growth was 15.2% with HCT-15 colon; 92.6% with HT29 colon; -6.34% (active) in the test with SNB-75 CNS; 33.7% in the test with SNB-19 CNS; 18% with U251 CNS; 31.5% in the test on PC-3 prostate. Moreover, the growth in the test on SK-MEL-5 melanoma was 16.8%; with UACC-62 melanoma, 32.1%; in the test on LOX IMVI melanoma it was 9.35% (active); in the test on SK-MEL-28 melanoma it was 32.9%; in the test on EKVX NSCLC, 77.3%; in the test on SN12C renal, 45.8%. Besides, the growth with UO-31 renal is 21%; in the test with TK-10 renal, 8.6% (active); with ACHN renal, 38.2%; in the test on CAKI-1 renal, 24.5%; in the test with A498 renal, 14.3%; in the test with HL-60(TB) leukemia, 11.8%. Besides, the growth with CCRF-CEM leukemia was 25.4%.
Turning to `CCC(=O)Nc1ccc(Cl)c(Cl)c1`, the growth is 101% in the test on HCT-15 colon; 91.3% in the test with HT29 colon; 102% in the test on SNB-75 CNS; 107% with SNB-19 CNS; 95.7% with U251 CNS; 88.9% with PC-3 prostate. The growth in the test with SK-MEL-5 melanoma is 101%; in the test with UACC-62 melanoma, 96.6%; with LOX IMVI melanoma, 98.3%; with SK-MEL-28 melanoma, 102%; with SK-MEL-2 melanoma, 94.3%; in the test on EKVX NSCLC, 98.4%. Further, the growth with UO-31 renal is 89%; with TK-10 renal, 86.3%; in the test with ACHN renal it was 98.2%; in the test on CAKI-1 renal, 96.8%; with A498 renal, 89.7%; in the test on CCRF-CEM leukemia, 103%.
Turning to `CCC1CN1CCCCN1CC1CC` (stereo not given), the growth in the test with HCT-15 colon is 88.5%; in the test on HT29 colon, 98.2%; with SNB-75 CNS it was 81.7%; with SNB-19 CNS, 99.3%; with U251 CNS, 99%; in the test on PC-3 prostate it was 98.5%. The growth in the test with SK-MEL-5 melanoma was 99.5%; in the test with UACC-62 melanoma, 97.2%; in the test with LOX IMVI melanoma it was 97.7%; with SK-MEL-28 melanoma, 90%; in the test on SK-MEL-2 melanoma, 118%; in the test on SN12C renal it was 95.2%. In addition, the growth in the test with UO-31 renal is 92.6%; in the test with TK-10 renal it was 104%; in the test with ACHN renal it was 100%; in the test on CAKI-1 renal, 99.6%; in the test on A498 renal, 115%; in the test with HL-60(TB) leukemia, 123%.
Take `C=CC12CCN(CC1)C(C(O)c1ccnc3ccc(OC)cc13)C2` (stereo not given): the growth in the test on HCT-15 colon is 66.1%; in the test with HT29 colon, 11.9%; in the test with SNB-75 CNS it was 52.7%; with SNB-19 CNS it was 98.5%; in the test with U251 CNS, 80.6%; in the test with PC-3 prostate, 66%. The growth with SK-MEL-5 melanoma was 53.1%; in the test on UACC-62 melanoma, 92.8%; with LOX IMVI melanoma, 89%; with SK-MEL-28 melanoma, 85.1%; in the test with SK-MEL-2 melanoma, 97.3%; in the test with SN12C renal, 83.5%. In addition, the growth with UO-31 renal was 48.3%; in the test with TK-10 renal, 88.4%; with ACHN renal it was 80.4%; in the test on CAKI-1 renal, 69.8%; with A498 renal, 56.9%; with HL-60(TB) leukemia it was 60.7%. Moreover, the growth with CCRF-CEM leukemia is 75.8%.
For `CCCCCCCC[N+](C)(CCCCCCCC)CCCCCCCC`, the growth was -75% (active) in the test with HCT-15 colon; -100% (active) in the test on HT29 colon; -100% (active) in the test on SNB-75 CNS; -89.6% (active) in the test with SNB-19 CNS; -75% (active) with U251 CNS; -91.3% (active) in the test on PC-3 prostate. Besides, the growth in the test on SK-MEL-5 melanoma is -100% (active); in the test with UACC-62 melanoma it was -94.5% (active); in the test with LOX IMVI melanoma it was -74.7% (active); with SK-MEL-28 melanoma it was -100% (active); in the test on SK-MEL-2 melanoma it was -94.1% (active); in the test on SN12C renal it was -86.5% (active). For the same compound, the growth in the test with UO-31 renal is -100% (active); with TK-10 renal, -100% (active); with ACHN renal, -93.6% (active); with CAKI-1 renal it was -98.6% (active); with A498 renal, -100% (active); in the test on HL-60(TB) leukemia it was 32%. Also, in the test with CCRF-CEM leukemia, the growth was 85.7%.
